# Test results taken from PubChem BioAssay (EPA / NIEHS).
# The source made the active and inactive calls. Rule for the calls: active = hit-call score of the fitted dose curve at least 0.9, where 1 is the maximum; inactive = score below 0.9.
# Experiment: APR_HepG2_StressKinase_24hr: Apredica 24-hour HepG2 Assay for Stress Kinase (AID 2282922)
# Conditions: HepG2 stress kinase (phospho-c-Jun) imaging, actives raise or lower the signal
# Description: APR_HepG2_24hr is a cell-based, multiplexed-readout assay that uses HepG2, a human liver cell line, with measurements taken at 24 hours after chemical dosing in a 384-well plate.APR_HepG2_StressKinase_24hr is one of 10 assay component(s) measured or calculated from the APR_HepG2_24hr assay. It is designed to make measurements of enzyme activity, a form of enzyme reporter, as detected with fluorescence intensity signals by HCS Fluorescent Imaging technology.Data from the assay component APR_HepG2_StressKinase_24hr was analyzed into 1 assay endpoint. This assay endpoint, APR_HepG2_StressKinase_24hr, was analyzed with bidirectional fitting relative to DMSO as the negative control and baseline of activity. Using a type of enzyme reporter, measures of protein for gain or loss-of-signal activity can be used to understand the signaling at the pathway-level as they relate to the gene . Furthermore, this assay endpoint can be referred to as a primary readout, because this assay has produced multiple assay endpoints where this one serves a signaling function. To generalize the intended target to other relatable targets, this assay endpoint is annotated to the cell cycle intended target family, where the subfamily is stress response.
# Cells were treated with dimethyl sulfoxide (DMSO) as a solvent control at a final concentration of 0.5% v/v or with compounds in DMSO with a resulting final DMSO concentration of 0.5% v/v. Compound treatment was done at concentrations of 0.39, 0.78, 1.56, 3.12, 6.24, 12.5, 25, 50, 100, and 200 uM in duplicate on each plate. Cells were treated with compounds for 1, 24, or 72 hr. Carbonyl […] m-chloro-phenylhydrazone (CCCP) and taxol were used as positive controls for mitochondrial function and cytoskeletal stability, respectively; DMSO served as the negative control for this experiment. Cells were fixed by the direct addition of 50 uL formaldehyde in Hank's Balanced Salt Solution (HBSS) to a final concentration of 3.7%. After incubation in the fixation medium for 30 min at room temperature (293-298 K), cells were rinsed twice with HBSS and treated with cell permeabilization buffer (16 uL of 0.5% Triton X-100) for 10 min at room temperature (293-298 K) before labeling. For mitochondrial membrane potential and mitochondrial measurements, pre-fixed cells were incubated with 50 uL of MitoTracker Red CMXRos (Invitrogen) at a concentration of 250 nM for 30 min before fixation. In the remaining cases, post-fixed cells were labeled by incubation with a multiplexed mixture of primary antibodies in HBSS for 60 min at room temperature (293-298 K) to detect immunoreactivity of c-Jun (1:500), phospho-histone H3 (1:100), phospho-histone H2A.x (1:200), p53 (1:400), alpha-tubulin (1:200) and Hoechst 33342 (2 ug/mL). Cells were labeled for multiplexed imaging on two separate plates: a) Hoechst 33342, MitoTracker Red, phospho-histone H3, and alpha-tubulin, and b) Hoechst 33342, phospho-histone H2A.x, and c-Jun. A final rinse with HBSS (50 uL) was performed before analysis. The primary and secondary antibodies for the proteins were phospho-histone H3 (rabbit anti-phospho-histone H3 and FITC-donkey anti-rabbit IgG), phospho-histone H2A.x (mouse anti-phospho-histone H2A.x and FITC-donkey anti-mouse IgG), c-Jun (rabbit anti-phospho-c-Jun and Cy3-donkey anti-rabbit IgG), p53 (sheep anti-p53 and Cy5-donkey anti-sheep IgG), alpha-tubulin (mouse anti-alpha-tubulin and Cy5-donkey anti-mouse IgG). These antibodies are available as the CellCiphr HepG2 assay kit (Millipore).Digital images of each well were captured using a Cellomics ArrayScan VTI (Thermo Scientific Cellomics) (0.8 NA objective, 0.63x optical coupler, and XF-93 filter set) at 20x magnification. The images were acquired using the autofocus feature of the ArrayScan instrument, which entails the following steps. First, the camera focuses on channel 1 (Hoechst 33342), where nuclei are identified. Second, a Z offset of 1 um is used for capturing mitochondria (MitoTracker Red). […]
Structure (SMILES),outcome,AC50
Oc1ccc2c(c1)OC[C@@H](N1CCC(O)(c3ccc(F)cc3)CC1)[C@H]2O,inactive,–
Cc1ccc2ncccc2c1,inactive,–
Cc1cccc([N+](=O)[O-])c1C,inactive,–
C[Si]1(C)O[Si](C)(C)O[Si](C)(C)O[Si](C)(C)O1,inactive,–
COc1ccc2c(c1)c(CC(=O)O)c(C)n2C(=O)c1ccc(Cl)cc1,inactive,–
COc1ccc(S(=O)(=O)N2C(=O)[C@@](c3ccccc3OC)(N3C[C@H](O)C[C@H]3C(=O)N(C)C)c3cc(Cl)ccc32)c(OC)c1,inactive,–
Cc1ccc(C)c(C)c1,inactive,–
NCCO,inactive,–
COc1ccc(C)cc1N,inactive,–
Cc1nc(-c2ccc3c(c2)CCN(CCC2CCC(NC(=O)/C=C/c4ccc(F)cc4)CC2)CC3)no1 (stereo not given),inactive,–
CCCCCCCCCCO,inactive,–
Cc1ccc(C)c(O)c1C,inactive,–
CNC(=O)[C@H]1O[C@@H](n2cnc3c(NCc4cc(Cl)ccc4OCc4cc(C)no4)ncnc32)[C@H](O)[C@@H]1N,inactive,–
OC[C@@H](O)[C@@H](O)[C@H](O)[C@H](O)CO,inactive,–
CCCCCCC(=O)OCC,inactive,–
Cc1ccc(Cl)cc1,inactive,–
CC1(C)CC(N=C=O)CC(C)(CN=C=O)C1 (stereo not given),inactive,–
Cc1c(C(=O)O)c(O)cc2c1C(=O)c1c(O)c([C@@H]3O[C@H](CO)[C@@H](O)[C@H](O)[C@H]3O)c(O)c(O)c1C2=O,inactive,–
CC(=O)OC/C=C(\C)CCC=C(C)C,inactive,–
O=C(OCCCCCOC(=O)c1ccccc1)c1ccccc1,inactive,–

Structure (SMILES),outcome,AC50
Clc1cc(Cl)c(Cl)cc1Cl,inactive,–
COc1cc(-c2nc(NC(=O)c3cc4cc(C)cc(C)c4n3CC(=O)O)sc2CCC2CCCCC2)c(OC)cc1Cl,–,48.8 µM (active)
CCCCCCCCCCCCCCCC,inactive,–
CC1=C(/C=C/C(C)=C/C=C/C(C)=C/CO)C(C)(C)CCC1,–,72.1 µM (active)
Nc1ccc(S(=O)(=O)c2ccc(N)cc2)cc1,inactive,–
Nc1ccccc1N,inactive,–
CC(C)(C)c1cc(O)c(C(C)(C)C)cc1O,–,93.1 µM (active)
COc1cc(S(=O)(=O)O)c(C)cc1N=Nc1c(O)ccc2cc(S(=O)(=O)O)ccc12,inactive,–
COc1cc(C=O)ccc1O,inactive,–
Nc1ccc2c(c1)C(=O)c1ccccc1C2=O,inactive,–
O=c1[nH]cc(F)c(=O)[nH]1,inactive,–
CCCCN(CCCC)CCCC,inactive,–
CCOC(=O)C(C)(C)Oc1ccc(Cl)cc1,inactive,–
CCCCCCOCCO,inactive,–
CCCCCCCCCCC,inactive,–
C=CCOC(=O)c1ccccc1C(=O)OCC=C,inactive,–
CC(=O)OCCOCCOCCOC(C)=O,inactive,–
COCCOC[C@H](CC1(C(=O)NC2CCC(C(=O)O)CC2)CCCC1)C(=O)Oc1ccc2c(c1)CCC2 (stereo not given in full),inactive,–
O=c1c(O)c(-c2ccc(O)c(O)c2)oc2cc(O)cc(O)c12,inactive,–
O=C(O)CCCCC(=O)O,inactive,–
